Assay results as given in PubChem BioAssay AID687001 (Broad Institute, 2013).
Entries with a potency or affinity are not part of this list. The source made the active and inactive calls.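 How the source made its calls: active means signal-lowering compounds whose fitted half-maximal concentration is at or below twice the top tested dose in every run; inconclusive means runs disagree, flat 30 to 70% inhibition, or poor curve fit; inactive means the rest.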

target: Protein S100-A4 (Homo sapiens) (UniProt P26447); test: human S100A4 peptide interaction inhibition curves – biochemical, fluorescence polarization, cherry-picked hits, dose response (AID 687001); settings: FP, S100A4/TAMRA-myosin IIA peptide binding; series mostly up to 11 µM
Sequence (P26447 whole entry, looked up): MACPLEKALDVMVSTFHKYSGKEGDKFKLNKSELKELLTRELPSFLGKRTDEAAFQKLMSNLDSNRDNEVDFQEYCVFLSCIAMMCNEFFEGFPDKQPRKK

outcome, inactive:
Cc1ccc(OCCOCCn2cnc3ccccc3c2=O)c([N+](=O)[O-])c1
CN(CC1CCCN(CCc2ccc(Cl)cc2)C1)C(=O)CC(F)(F)F (centres undefined)
O=C(NCCS(=O)(=O)NCCCc1ccccc1)c1ccccc1
O=C(c1cnn(C(=O)c2ccco2)c1)c1cc(Cl)cc(Cl)c1O
COc1ccc(C(=O)OCc2nnc(-c3ccccc3)o2)cc1S(=O)(=O)N1CCOCC1
COc1ccc(CN(C)C[C@H]2OCCCC[C@@H](C)Oc3ccc(NC(=O)Nc4ccc5c(c4)OCO5)cc3C(=O)N([C@H](C)CO)C[C@H]2C)cc1
CC(NC(=O)c1ccccc1F)c1nnc(SCC(=O)Nc2nnc(C3CC3)s2)n1C (centres undefined)
C[C@H](CO)N1C[C@H](C)[C@@H](CN(C)CC2CC2)OCc2cnnn2CCCC1=O
Cc1ccc2c(c1)C(c1ccccc1)N(C(=O)c1ccccc1[N+](=O)[O-])CC(=O)N2 (centres undefined)
CCCN1[C@H](CO)[C@H](c2ccc(C3=CCCCC3)cc2)[C@@H]1CNS(C)(=O)=O
Cc1cccc(C)c1NC(=O)C1(C)CCC(=O)N1CCOc1ccccc1 (centres undefined)
CCCNC(=O)C(Cc1ccc(C(F)(F)F)cc1)NC(=O)c1ccc2ccccc2n1 (centres undefined)
COc1cccc(-c2ccc([C@@H]3[C@H](CO)N4CCCCN(C(=O)c5ccc(F)cc5)C[C@@H]34)cc2)c1
O=C(NCCc1ccncc1)Nc1ccc(F)cc1
CC(C)(O)C#Cc1ccc([C@H]2[C@H](CO)N3CCCCN(C(=O)c4ccc(F)cc4)C[C@@H]23)cc1
CN1c2ccc(-c3cccc(C#N)c3)cc2[C@H]2[C@H](CCN2S(=O)(=O)c2ccccc2F)[C@H]1CO
Nn1c(SCc2ccccc2F)nnc1-c1cccnc1
CCn1c(=S)sc2c(=O)n(CC(=O)Nc3ccc(C(C)=O)cc3)c(C)nc21
C[C@@H]1CN([C@H](C)CO)C(=O)c2cccc(NC(=O)C3CCCCC3)c2O[C@@H]1CN(C)Cc1ccc(Oc2ccccc2)cc1
COc1cc(OC)c2ccc(=O)oc2c1C(CC(=O)N1CCN(c2ccccc2)CC1)c1ccc2c(c1)OCO2 (centres undefined)
CCN(CC(=O)NCc1ccc(F)cc1)C(=O)/C=C/c1ccc(OC)c(S(=O)(=O)NC(C)C)c1
Cn1cnc(CCNC(=O)C[C@H]2CC[C@H]3[C@@H](COC[C@@H](O)CN3C(=O)C3CC3)O2)c1
COc1ccccc1NC(=S)NC(=O)Cc1ccccc1
CCC(=O)Nc1ccc2c(c1)OC[C@H](C)N(C(=O)CC1CC1)C[C@H](C)[C@H](OC)CN(C)C2=O
Cc1cc(/C(N)=N/OC(=O)Nc2ccccc2)no1
COCCNC(=O)C1CCCN(Cc2ccc(C(C)C)cc2)CC1 (centres undefined)
COCCOC(=O)c1nccnc1C(=O)Nc1ccc(S(=O)(=O)N2CCOCC2)cc1
COCCN(C(=O)CSc1nc2ccc(OC)cc2[nH]1)c1c(N)n(Cc2ccccc2)c(=O)[nH]c1=O
CCCNC(=O)N[C@H]1C=C[C@@H](CC(=O)N2CCN(C)CC2)O[C@@H]1CO
O=C(Nc1ccccc1F)N[C@@H]1CC[C@H](CCNC(=O)C2CCCCC2)O[C@H]1CO
C[C@H]1CN([C@@H](C)CO)C(=O)c2cccc(NC(=O)C3CC3)c2O[C@@H]1CN(C)Cc1ccc2c(c1)OCO2
NS(=O)(=O)c1ccc(NCc2cnc3ccccc3c2)cc1
C=C(C)n1c(=O)n(Cc2ccccc2C)c2ccccc21
CC1CCN(c2nc3c(c(=O)[nH]c(=O)n3C)n2CC(C)CSc2nnnn2-c2ccccc2)CC1 (centres undefined)
O=C(NC1CCCCC1)[C@H]1[C@H](CO)[C@H]2Cn3c(cccc3=O)[C@H]2N1C(=O)CC1CC1
CC(C)CC1C(=O)N(Cc2cn(CC3CCCCC3)nn2)CCS(=O)(=O)N1Cc1ccc(-c2ccc(Cl)cc2)cc1 (centres undefined)
N#C[C@@H]1[C@H](c2ccccc2C2=CCCCC2)[C@@H](CO)N1S(=O)(=O)c1cccc(F)c1
CCOc1ccccc1CNC(=O)c1cc2occc2n1C
Cn1c(=O)[nH]c2c(nc(-c3ccc(Cl)cc3)n2C)c1=O
